Source: PubChem BioAssay AID1851 (National Center for Advancing Translational Sciences (NCATS), 2009)
Values joined by “and” are separate entries in the source; they are usually repeats but may differ in a detail not shown here. Equal entries are not always repeated. The campaign covered roughly 16,000 compounds. About 4,000 (25%) were called active. Another 26% or so got no clear call; they are omitted. Not all results are given here. A number with no mark means an inactive call. Calls follow the shape of the dose curve; as a rule, active = well fitted curve in the direction sought with a large enough effect; inconclusive = small, poorly fitted or top-dose-only effect, or effect the other way; inactive = no such curve, though single readings can be large or run the other way.

Molecular target: Cytochrome P450 2C9 (Homo sapiens) (UniProt P11712)
Sequence (P11712 whole entry, looked up): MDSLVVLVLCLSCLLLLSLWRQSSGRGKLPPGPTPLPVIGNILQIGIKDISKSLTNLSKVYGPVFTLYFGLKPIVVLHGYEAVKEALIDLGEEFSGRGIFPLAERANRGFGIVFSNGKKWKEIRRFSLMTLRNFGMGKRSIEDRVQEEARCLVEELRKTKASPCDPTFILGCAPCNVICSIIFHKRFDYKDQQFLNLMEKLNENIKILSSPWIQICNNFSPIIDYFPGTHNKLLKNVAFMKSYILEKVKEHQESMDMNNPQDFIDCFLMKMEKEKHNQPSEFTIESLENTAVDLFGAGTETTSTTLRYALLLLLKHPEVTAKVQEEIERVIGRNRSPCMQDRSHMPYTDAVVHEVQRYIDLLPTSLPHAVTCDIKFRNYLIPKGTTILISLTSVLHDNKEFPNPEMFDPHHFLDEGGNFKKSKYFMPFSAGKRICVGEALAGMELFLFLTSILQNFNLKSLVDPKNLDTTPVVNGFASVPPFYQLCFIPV
Experiment: Cytochrome panel assay with activity outcomes
Settings: recombinant CYP, pro-luciferin dealkylation, luminescence, p450-cyp2c9; series mostly up to 57.1 µM; activity, negative = inhibition: at the top concentration
% is scaled to controls: 0 for no effect and ±100 for the full control effect.

SMILES | activity, negative = inhibition | AC50
CC(C)CCNC(=O)C12CN(Cc3ccccc3)CC1C(c1cccc([N+](=O)[O-])c1)=NO2 (configuration not stated) |  | 5.62 µM (active)
Fc1ccc(Nc2ncncc2-c2ccoc2)cc1 | -24.6% [at 2.29 µM] | 
C/C(Cn1nc([N+](=O)[O-])cc1C)=N\NC(=O)c1ccc(O)cc1O | 8.73% | 
CC1CCC(=NNC(=O)Cc2ccccc2)CC1 (configuration not stated) | -15.6% | 
Cc1ccc(-c2c3c(nc4sc(C(N)=O)c(N)c24)CCC3)cc1 |  | 8.91 µM (active)
CCc1cccc(NC(=O)CN(C)S(=O)(=O)c2cnc[nH]2)c1 |  | 0.631 µM (active)
Cc1cc(C)cc(Oc2coc3cc(OC(=O)c4cccs4)ccc3c2=O)c1 | -21.4% | 
O=[N+]([O-])c1ccc2c(c1)S(=O)c1ccccc1-2 (configuration not stated) | -1.14% [at 11.4 µM] | 
CCOc1ccc(CC(=O)C2C(=O)CCCC2=O)cc1OCC |  | 7.08 µM (active)
O=C(NNS(=O)(=O)c1cc(Cl)cc(Cl)c1)c1sccc1-n1cccc1 |  | 0.126 µM (active)
CCOC(=O)c1cnc(N(C)C)nc1SC(=N)N | -5.38% [at 11.4 µM] | 
C#CCCCO/N=C1/C[C@@H](O)[C@@H](O)[C@@H]2[C@@H]3C(=O)N(CCC(=O)OCC)C(=O)[C@H]3CC[C@@H]12 | 2.98% [at 11.4 µM] | 
O=[N+]([O-])c1ccccc1N/N=C/c1c[nH]c2ccccc12 |  | 7.94 µM (active)
O=C(O)[C@H]([C@H]1NCCS1)N1Cc2ccccc2C1 | 1.08% [at 11.4 µM] | 
Cc1c(C(=O)N/N=C/c2ccccc2)sc(=S)n1C | -34% | 
O=C(OC(C(=O)O)C(OC(=O)c1ccccc1)C(=O)NCc1ccccc1)c1ccccc1 (configuration not stated) |  | inactive
OC[C@@H](O)[C@@H](O)[C@@H](O)[C@@H](O)c1nc2ccc(Cl)cc2[nH]1 | -5.01% [at 11.4 µM] | 
C[C@@H](N1CCOCC1)[C@@](O)(c1ccccc1)c1ccccn1 | 16.5% [at 11.4 µM] | 
COc1ccc(-n2c(=O)c(-c3ccc(Cl)cc3)nc3cnc(N4CCNCC4)nc32)cc1 | -3.8% | 
COC(=O)C/C=C\[C@@H](C)[C@@H](/C=N\OC[C@@H](O)COCc1ccco1)NS(=O)(=O)c1ccc(C)cc1 | -14.9% [at 11.4 µM] | 
COC(=O)C/C=C\[C@H](C)[C@@H](OC)c1ccccc1Br | -6.68% [at 11.4 µM] | 
COc1ccc2c(c1OC)C(=O)O[C@@H]2[C@H]1c2c(cc3c(c2OC)OCO3)CCN1C |  | 0.126 µM (active)

SMILES | activity, negative = inhibition | AC50
Cc1ccc(/C=C2\Sc3ccccc3C2=O)s1 |  | 3.55 µM (active)
O=C1C2C3c4ccccc4C(c4ccccc43)C2C(=O)N1c1nc(-c2ccccc2)cs1 (configuration not stated) |  | 0.891 µM (active)
COc1ccc(C(=O)Nc2cccc(OC(=O)c3ccc(C)c(C)c3)c2)cc1 |  | 3.55 µM (active)
O=Nc1c(O)n(Cc2ccc(Cl)c(Cl)c2)c2ccccc12 |  | 5.62 µM (active)
c1cncc(-c2cccnc2)c1 | 19.8% | 
NCc1ccccc1CC(=O)N[C@@H]1C(=O)N2C(C(=O)O)=C(CSc3nnnn3CC(=O)O)CS[C@@H]12 | -8% [at 25.6 µM] | 
N#Cc1cccc(-c2cc(-n3ccnc3)ncn2)c1 | -5.24% [at 2.29 µM] | 
COc1ccc(CNC(=O)C(c2ccc(C)cc2)N(Cc2cccs2)C(=O)c2ccc3c(c2)OCCO3)cc1 (configuration not stated) |  | 7.08 µM (active)
Cc1cc(NC(=O)CSc2n[nH]c(-c3cccs3)n2)no1 |  | 12.6 µM (active)
NCCNC(=O)c1ncsc1-c1cccc(F)c1 | -13.3% | 
CC(C)(N=NC(C)(C)C(=N)N)C(=N)N | 0.959% [at 11.4 µM] | 
O=C(NC12CC3CC(CC(C3)C1)C2)N1CCN(c2nc(-c3ccccc3)cs2)CC1 |  | 12.6 µM (active)
S=C1SCN(CCN2CCOCC2)CN1Cc1ccccc1 |  | 12.6 µM (active)
FC(F)(F)c1ccccc1-c1nc(NC2CCNCC2)c2ccccc2n1 | 14.5% [at 2.29 µM] | 
O=c1c(-c2ccc(F)cc2)nc2cnc(N3CCNCC3)nc2n1-c1ccccc1 | -29.9% | 
COc1ccc(-n2c(CNC(=O)c3cc(OC)c(OC)c(OC)c3)n[nH]c2=S)cc1 | -17.4% | 
CCN1C(=O)C(CC(=O)Nc2ccc(Br)cc2)N(CCCc2ccccc2)C1=S (configuration not stated) |  | 0.708 µM (active)
C#CC[N+](CC)(CC)CC#Cc1cccc(Cl)c1 | 3.76% | 
Cc1noc(C)c1-c1cc(NCc2ccccc2)ncn1 | 24.9% [at 2.29 µM] | 
C[C@@H]1NCC[C@H](CC(=O)O)[C@H]1CC(=O)O | -13.5% [at 11.4 µM] | 
C[C@@H](C(=O)NCc1nc2ccccc2[nH]1)[C@@H]1C[C@@]1(C)[C@@H](NC(=O)OCc1ccccc1)c1ccccc1 |  | 10 µM (active)
CCNc1ncc2nc(-c3cn(C)c4ccccc34)c(=O)n(CCC#N)c2n1 | -3.8% | 

SMILES | activity, negative = inhibition | AC50
O=c1c2ccccc2nc2n1CC/C2=C\c1ccccc1[N+](=O)[O-] |  | 5.01 µM (active)
Nc1nc2c(c(=O)[nH]1)N[C@H](CCNc1ccc(C(=O)O)cc1)CN2 | 10.2% [at 11.4 µM] | 
C/C(=N\OC(=O)NC1CCCCC1)c1sc(-c2ccccc2)nc1C |  | 11.2 µM (active)
O=C(O)Cc1cc2ccccc2nc1C(=O)O | -9.23% | 
Cc1nc(C(=O)Nc2ccc(Cl)cc2Cl)nn1-c1cc(OC(C)C)c(Cl)cc1Cl |  | 2.51 µM (active)
CCOc1cc(/C=C2/C(=O)N(c3ccccc3)N=C2C)ccc1OC(=O)c1ccco1 |  | 0.631 µM (active)
CC(=O)OC[C@@H]1O[C@@H](O/N=C2/C[C@@H](O)[C@@H](O)[C@@H]3[C@H]4C(=O)N(c5ccc(F)cc5F)C(=O)[C@@H]4CC[C@@H]23)[C@H](OC(C)=O)[C@H](OC(C)=O)[C@@H]1OC(C)=O | 18.5% [at 11.4 µM] | 
CCN(CC(=O)Nc1ccc([N+](=O)[O-])cc1OC)c1ccccc1 |  | 2.82 µM (active)
COn1c(SCc2ccc(C)cc2C)nc2ccccc2c1=O |  | 0.282 µM (active)
CCc1nnc(NS(=O)(=O)c2ccc(N=Cc3c(C)[nH]n(-c4ccc(C)cc4)c3=O)cc2)s1 |  | 8.91 µM (active)
O=c1n(-c2ccccc2)c(=O)n2n1CC[C@H]1/C(=N\OC[C@@H](O)COCc3ccco3)[C@H]3O[C@@H]3[C@@H](O)[C@@H]12 | 19.1% [at 11.4 µM] and 17% [at 11.4 µM] | 
COc1ccc2c(c1OC)C(=O)OC2[C@H]1c2c(cc3c(c2OC)OCO3)CCN1C (some centres not stated) |  | 5.01 µM (active) and 2.51 µM (active)
CN(c1ccc(C(=O)NCC2CCCO2)cc1)S(=O)(=O)c1ccccc1 (configuration not stated) |  | 25.1 µM (active)
COc1ccc(NC(=O)N2CCCC3(CCN(C(=O)c4cccc(F)c4)CC3)C2)cc1 | -14.3% | 
O=C(NCCCN1CCC(Cc2ccccc2)CC1)C1CCN(S(=O)(=O)N2CCOCC2)CC1 | -2.95% | 
O=C(N/N=C/c1cccc([N+](=O)[O-])c1)c1cc2c(ccc3ccccc32)o1 | 8.69% | 
CC(=O)N1CCC2(CCN(Cc3nccs3)CC2)CC1 | -7.1% | 
O=C(O)C1=CC(=C(c2ccc(O)c(C(=O)O)c2)c2ccc(O)c(C(=O)O)c2)C=CC1=O |  | 15.8 µM (active)
Cc1ccc(C(=O)NC(=S)NCC2CCCO2)cc1 (configuration not stated) |  | 7.94 µM (active)
COc1ccc(NC(=O)N2CCC3(CC2)CCN(S(C)(=O)=O)CC3)cc1 |  | 15.8 µM (active)
Cc1c(Cl)cccc1Nc1ccccc1C(=O)O |  | 3.16 µM (active)
CC(C)(CO)Cc1cc(C(C)(C)C)c(O)c(C(C)(C)C)c1 | -29% | 

SMILES | activity, negative = inhibition | AC50
Cc1ccccc1-c1nc(-c2ccc(NC(=O)c3cccs3)cc2)no1 |  | 12.6 µM (active)
CN(C)c1ccc(-c2cncnc2NCc2ccccc2)cc1 | -13.6% [at 2.29 µM] | 
CN(C)Cc1ccccc1-c1cc(-n2ccnc2)ncn1 | -14.3% [at 2.29 µM] | 
Cc1ccc(S(=O)(=O)/C=C\C#N)cc1 |  | 12.6 µM (active)
Cc1c(/C=N/NC(=O)c2ccc3c(c2)OCO3)cnn1C | -16.9% | 
Cc1cccc(C(CC(=O)N2CCCC2)c2ccccc2)c1O (configuration not stated) |  | 3.98 µM (active)
COCCn1c(=O)c(-c2ccc(OC)cc2)nc2cnc(Nc3cccc(OC)c3)nc21 | -14.5% | 
O=C(CCCCn1c(=O)c2ccccc2n(CC(=O)NC2CCCC2)c1=O)NC1CCCC1 |  | 10 µM (active)
C/C(CCN1CCCCc2nc(C)c(C)cc21)=N\OC[C@@H](C)[C@H](OCc1ccccc1)C(C)C | -7.17% [at 11.4 µM] | 
CCCCS(=O)(=O)NC1=NCN(Cc2ccco2)CN1 | -14.9% | 
CCC(C(=O)NC(C)(C)C)N(C(=O)Cn1nnc(-c2cccs2)n1)c1cnc2ccccc2c1 (configuration not stated) |  | 2.82 µM (active)
C[C@@](N)(C(=O)O)c1ccc(P(=O)(O)O)cc1 | 18.4% | 
CON1C(=O)C(=O)N(OC)C(C)(C)C1C (configuration not stated) |  | inactive
CN1CC(c2ccccn2)C2(SC(=S)N(Cc3ccccc3)C2=O)C12C(=O)Nc1ccccc12 (configuration not stated) |  | 4.47 µM (active)
C[C@](N)(COP(=O)(O)O)C(=O)O | -8.44% | 
CC(c1ccc(Cl)cc1)n1c(-c2ccc3ccccc3n2)n[nH]c1=S (configuration not stated) |  | 2.51 µM (active)
Cc1ccc(CS(=O)(=O)CCC(=O)NCCN2CCCC2)cc1 | 9.44% | 
Cc1nc2nc(C)c(CCC(=O)NCCCN3CCN(c4cccc(Cl)c4)CC3)c(C)n2n1 | -19.6% | 
CCCCNCCOCCSc1ccc(Cl)cc1 | -16.8% | 
CCOc1ccc(N(C(=O)/C=C/C(=O)Nc2cc(C)on2)C(C(=O)NC2CCCC2)c2ccccc2C)cc1 (configuration not stated) |  | 3.16 µM (active)
Cc1ccc(N(C(=O)C(F)(F)F)C(C(=O)NC2CCCCC2)c2cccs2)cc1C (configuration not stated) | -17.9% | 
